Rows were chosen to be rich in hits. Some 3.5% of all compounds tested hit in one or more screens of this group.
TEAD-YAP inh = TEAD-YAP interaction inhibition, primary screen, TEAD-YAP interaction inhibitor project, luminescence, HEK-TIYL cells | AID 1259422, 2018 | 640,000 tested, 1.4% active | TEAD-Gal4/YAP UAS-luciferase luminescence | inhibition, % at 9.12 µM; in the data active = inhibition above about 32%
GPR151 activ = activators of human GPR151, primary screen, cell-based, PathHunter beta-arrestin, luminescence; G-protein coupled receptor 151 (Homo sapiens), Q8TDV0; PathHunter beta-arrestin GPR151 cells; activation, % at 11.2 µM; 650,000 tested, 1% active; AID 1508602, 2020; in the data active = activation above about 4.9%
Target sequence (Q8TDV0 whole entry, looked up): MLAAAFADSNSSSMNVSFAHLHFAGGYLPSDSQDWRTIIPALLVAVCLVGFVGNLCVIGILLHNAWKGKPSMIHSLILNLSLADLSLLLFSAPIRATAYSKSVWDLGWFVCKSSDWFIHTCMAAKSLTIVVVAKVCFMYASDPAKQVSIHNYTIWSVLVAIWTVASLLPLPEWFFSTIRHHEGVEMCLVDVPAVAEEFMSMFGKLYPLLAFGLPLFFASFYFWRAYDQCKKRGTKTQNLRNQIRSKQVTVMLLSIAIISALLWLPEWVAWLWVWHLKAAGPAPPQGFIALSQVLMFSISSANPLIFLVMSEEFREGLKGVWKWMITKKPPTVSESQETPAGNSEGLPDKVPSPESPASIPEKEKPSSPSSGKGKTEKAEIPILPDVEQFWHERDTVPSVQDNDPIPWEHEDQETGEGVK
FBW7 activator = FBW7 E3 ligase activators, primary screen, biochemical, AlphaScreen, human; AID 1259310, 2017; F-box/WD repeat-containing protein 7 (Homo sapiens), Q969H0; 650,000 tested, 0.13% active; AlphaScreen FBW7–phospho-cyclin E peptide binding, activator screen; normalized activity (activation), % at 26.1 µM; in the data active = normalized activity above about 1.9%;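 note: purified mutant Fbw7 with reduced substrate affinity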
MITF inh = MITF inhibitors, primary screen, biochemical, AlphaScreen, human. Microphthalmia-associated transcription factor (Homo sapiens), O75030. AlphaScreen MITF homodimerization, bead proximity signal. inhibition, % at 2.6 µM. 650,000 tested, 0.91% active. AID 1259374, 2018; in the data active = inhibition above about 50%
GPR151 conf act = GPR151 activators, triplicate retest, confirmation, cell-based, PathHunter beta-arrestin, luminescence; shares compounds with GPR151 activ; GPR151 PathHunter beta-arrestin cells, 90 min; % of EA-reagent control over plate median; activation, % at 11.2 µM; 6,700 tested, under 10 active; AID 1508609, 2020;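 active = mean percent activation across replicates above the confirmation screen cutoff of 4.91%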
GPR119 ag = GPR119 activators in beta-arrestin cells, counter-screen for GPR151 activator project, cell-based, PathHunter beta-arrestin, luminescence, triplicate; shares compounds with GPR151 activ; 90 min; 0 = compound-well median, 100 = enzyme-acceptor control; activation, % at 11.2 µM; 6,700 tested, 0.3% active;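 active = mean percent activation in the counterscreen above 29.09%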;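 note: counterscreen on off-target GPR119 to flag nonselective hits from the GPR151 activator screen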
A number is an active result; 0 = inactive; - = no result shown; ! = a repeat was not active.

SMILES	TEAD-YAP inh	GPR151 activ	FBW7 activator	MITF inh	GPR151 conf act	GPR119 ag
Cc1ccc(NC(=O)c2cccs2)cc1NC(=O)c1cccc(N)c1	0	0	0	0	-	-
COC(=O)c1nc(N)sc1-c1ccc(Cl)c(Cl)c1	0	7.6	0	0	0	0
NC(=O)c1ccc(-c2ccc3c(-c4ccc(N5CCNCC5)cc4)[nH]nc3n2)cc1	0	5.9	0	0	0	0
CC1(C)C(=O)OC(c2ccccc2)C2(CCCC2)C1=O (stereo unspecified)	0	6.0	0	0	0	0
CCOC(=O)C(C#N)c1cc(N2CCN(c3ccccc3)CC2)ncn1 (stereo unspecified)	0	0	0	0	-	-
COc1ccc(C2CC(C(F)(F)F)n3nc(C(=O)Nc4cccc(C)c4C)cc3N2)cc1OC (stereo unspecified)	0	0	0	0	-	-
CN(C)/C=C1\N=C(c2ccccc2F)OC1=O	0	6.9	0	0	0	0
CC(=O)Nc1cccc(N=Cc2cc(Cl)cc(Cl)c2O)c1	0	5.7	0	0	0	0
COc1ccc(OC)c(/C=N/NC(=O)c2[nH]ncc2Br)c1	0	0	0	0	-	-
COc1cccc(NC(=S)Nc2ccccc2OC)c1	0	12.8	0	0	0	0
CSCCC(NC(C)=O)C(=O)Oc1ccc2c3c(c(=O)oc2c1)CCCC3 (stereo unspecified)	0	5.4!	0	0	0	0
COc1ccc(NC(=O)C2=C(C)NC(=O)NC2c2ccc(OCC(=O)O)cc2)cc1 (stereo unspecified)	0	0	0	0	-	-
Cn1c(SCC(=O)c2ccc(F)cc2)nnc1-c1cccc([N+](=O)[O-])c1	0	5.7	0	0	0	0
COC(=O)c1ccccc1NC(=O)c1cc(S(=O)(=O)N2CCc3ccccc32)cn1C	0	0	0	0	-	-
N#CC1=C(N)N(c2ccc(S(=O)(=O)Nc3nccs3)cc2)C2=C(CCCC2)C1(C(F)(F)F)C(F)(F)F	0	0	0	0	-	-
COCc1cc(C)nc2oc(C(=O)c3ccccc3)c(N)c12	0	5.7	0	0	0	0
Cc1cccc(NC(=O)NCC(c2ccc3c(c2)CCN3C)N2CCN(C)CC2)c1 (stereo unspecified)	0	5.0	0	0	0	0
Cc1ccccc1Cn1c(=O)c2c(nc3n2CCCN3c2ccc(F)cc2)n(C)c1=O	0	9.7	0	0	0	0
CN(Cc1cscn1)C(=O)C1CC12CCN(C1Cc3ccccc3C1)CC2 (stereo unspecified)	0	0	0	0	-	-
COC(=O)c1ccccc1NC(=O)Nc1nnc(N2CC(C)CC(C)C2)s1 (stereo unspecified)	0	6.6	0	0	0	0
COc1cc(Br)cc(/C=N/NC(=O)c2ccccc2Br)c1O	0	0	0	0	-	-
O=C(N/N=C/c1ccncc1)C1CC1(c1ccccc1)c1ccccc1 (stereo unspecified)	0	5.9	0	0	0	0
O=C(CCl)Nc1ccc(N2CCCCC2)cc1	0	0	0	0	-	-
COc1cc(CN2CCOCC2)cc(OC)c1	0	0	0	0	-	-
CCCCOC(=O)C1=C(C)NC(=O)NC1c1ccc(OCCC)cc1 (stereo unspecified)	0	0	0	0	-	-
SMILES	TEAD-YAP inh	GPR151 activ	FBW7 activator	MITF inh	GPR151 conf act	GPR119 ag
Cc1cc(C)cc(NC(=O)C2CCN(c3nnc(-n4c(C)ccc4C)s3)CC2)c1	0	5.5	0	0	0	0
CC1CCN(Cc2nc3sc4c(c3c(=O)[nH]2)CCC4)CC1	0	0	0	0	-	-
O=C1C(=Cc2cc([N+](=O)[O-])c(N3CCOCC3)cc2N2CCOCC2)C(=O)c2ccccc21	0	0	0	0	-	-
CC(CC(F)(F)F)N1CCC(n2nccc2NC(=O)Cc2ccccc2)CC1 (stereo unspecified)	0	0	0	0	-	-
CCOC(=O)C(NC(C)=O)C(O)c1ccc(N)cc1 (stereo unspecified)	0	0	0	0	-	-
Cc1ccc(CNC(=O)COc2ccccc2C)cc1	0	7.4	0	0	0	0
CC(C)(C)NC(=O)CN(Cc1ccccc1)S(=O)(=O)c1ccc(F)cc1	0	5.3	0	0	0	0
COc1ccc(OC)c(-n2c(SCC(=O)Nc3ccccc3C(F)(F)F)nc3c(c2=O)SCC3)c1	0	0	0	0	-	-
O=C(c1cnn2c1NC(c1cccs1)CC2C(F)(F)F)N1CCc2ccccc2C1 (stereo unspecified)	0	5.5	0	0	0	0
CN1CCN(CCOCCOc2cccc(Cl)c2)CC1	0	0	0	0	-	-
COc1cc2c(cc1OC)C(COc1ccc(F)cc1)N(C(=O)/C=C/c1cc(OC)c(OC)c(OC)c1)CC2 (stereo unspecified)	0	6.3	0	0	0	0
C=CCNc1nc(-c2ccc(OC)c3ccccc23)cs1	0	5.4	0	0	0	0
C=CCn1c(O)c(C2=c3cc(C)ccc3=NC2=O)s/c1=N/c1nccs1	0	0	0	0	-	-
CCOc1ccc(O)c(/C=N/NC(=O)/C(=C\c2cccs2)NC(=O)c2ccccc2)c1	0	0	0	0	-	-
Cc1cccc(-n2c(O)c(/C=N/n3cnnc3)c(=O)[nH]c2=O)c1	0	5.3	0	0	0	0
CCn1c(SCC(=O)Nc2ccc(OC)cc2)nnc1-c1cccs1	0	0	0	0	-	-
Clc1ccc(Nc2ncnc3sc4c(c23)CCCC4)cc1	0	0	0	0	-	-
COc1ccccc1CNC(=O)c1sc2nc(C)nc(N3CCCCC3)c2c1C	0	5.2	0	0	0	0
CCOC(=O)Cn1ncc2c3oc(C)cc3n(C)c2c1=O	0	0	0	0	-	-
COc1cc(C)nc(N2CCC(C(N)=O)CC2)n1	0	5.2	0	0	0	0
COc1ccc(-c2noc(CCC(=O)Nc3cccc(Cl)c3)n2)cc1	0	9.5	0	0	0	0
COc1cc2sc(=NC(=O)c3cccs3)n(C)c2cc1OC	0	0	0	0	-	-
O=[N+]([O-])c1ccc(NNC(=S)NC2CCS(=O)(=O)C2)c([N+](=O)[O-])c1 (stereo unspecified)	0	0	0	0	-	-
COc1ccc(C(=O)N2CCN3C(=O)[C@@H](C)NC(=O)[C@H]3C2)cc1	0	0	0	0	-	-
NC(N)=NC(N)=Nc1cccc(Cl)c1	0	10!	0	0	0	0
CCOc1cc(C=O)ccc1OCCOc1ccccc1OC	0	11	0	0	0	0
CC(=O)Nc1ccc(Nc2c(-c3ccc4c(c3)OCC(=O)N4)c(=O)c2=O)cc1	0	8.7	0	0	0	0
COc1ccc(N2CC(NC(=O)NC(c3ccccc3)c3ccccc3)CC2=O)cc1 (stereo unspecified)	0	6.1	0	0	0	0

Source: PubChem BioAssay
